# Assay outcomes (PubChem BioAssay)
# HCV inhibitor: inhibitors of hepatitis C virus infection. Huh7.5.1 HCVcc-Cre infection, luciferase reporter, 44 h. Potency, µM (doses to about 41.8 µM), most hits filed as inhibitors. actives 3.4% (n = 340,000). AID 651820; active = well fitted inhibition curve with a large enough effect; inconclusive = small, poorly fitted or top-dose-only effect, or another doubt; inactive = no such curve, though single readings can be large or run the other way
#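 Infectious HCVcc-Cre (~0.5 moi) was added to cells just after compound, with cells seeded 4 h earlier at 1,000 per well. Luciferase activity after 44 h culture reported infection; substrate was incubated 15 min at room temperature before reading.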
# Marburg entry inh: blocks Marburg virus binding to or entry into cells; Marburg virus pseudotyped entry inhibition, cell reporter; Potency, µM (highest dose often 37.8 µM), hits mostly inhibitors; actives 1.8% (n = 300,000); calls by dose curve; tested in HEK293 cells
# Cycloheximide cs: counter-screen hit for Shiga toxin inhibitors, cycloheximide. cell reporter, cycloheximide protein synthesis inhibition counterscreen. max response, %. actives 12% (n = 300,000); in the data active = max response mostly above about 13%, no sharp cut-off; inactive = mostly below about 14%; also: read at 38.3 µM for the half of the compounds with a filed dose
# Lassa entry inh: inhibitors of Lassa virus binding or cell entry; Lassa virus pseudotype entry inhibition, cell reporter; Potency, µM (series often up to 37.9 µM), usual class: inhibitors; actives 1.2% (n = 300,000); calls by dose curve; tested in HEK293 cells; also: nearly all actives have a fitted effect of over 50% in size
# Shiga toxin inh: blocks Shiga toxin action in Vero cells; AID 2315; Vero cells, Shiga toxin protein synthesis inhibition reporter; actives 9.2% (n = 290,000); inhibition, % at 38.7 µM; in the data active = inhibition mostly above about 28%, no sharp cut-off; inactive = mostly below about 43%
# FMDV inh: blocks foot and mouth disease virus; FMDV antiviral cell-based qHTS; Potency, µM (highest dose often 57.9 µM), actives largely listed as inhibitors; actives 1.2% (n = 410,000); AID 1159524; calls by dose curve; tested in HEK293T cells; also: read-out not given here; nearly all actives have a fitted effect of over 45% in size
# A number is an active result; - = inactive; ? = inconclusive; . = no result given; + = active, no number. This is a sample that favours compounds with a hit; in the whole collection about 13% have one here.
SMILES,HCV inhibitor,Marburg entry inh,Cycloheximide cs,Lassa entry inh,Shiga toxin inh,FMDV inh
Nc1ccc(C(=O)Oc2ccc([N+](=O)[O-])cc2)c(O)c1,.,.,-,.,-,.
Nc1c(C(=O)Nc2ccc(S(=O)(=O)N3CCCC3)cc2)sc2nc3ccc(OC(F)(F)F)cc3cc12,?,6.3µM,-,?,-,-
Cc1ccc(-c2ccc(=O)n(CCC(=O)N3CCN(Cc4ccccc4)CC3)n2)cc1,-,?,-,-,-,?
O=C(c1ccc(N2CCCC2)c([N+](=O)[O-])c1)N1CCN(S(=O)(=O)c2ccccc2)CC1,14µM,-,.,-,.,?
CO/N=C\CC(=O)Nc1ccc(Cl)c(Cl)c1,-,?,-,-,-,-
CCn1c(CN2CCCCC2)nc2cc(NC(=O)COc3cc(C)ccc3C(C)C)ccc21,.,-,.,-,.,?
CC(=O)c1ccc(N2CCN(c3ccccc3O)CC2)c([N+](=O)[O-])c1,-,?,6.0,-,-,?
CN(C)c1ccc(/C=N/NC(=O)c2ccc(Cl)cc2)cc1,-,-,-,-,18.2,.
C/C(=N\Nc1ccc([N+](=O)[O-])cc1)c1cc2ccccc2o1,?,-,-,-,-,-
C/C(CC(=O)Nc1ccc(N(C)C)cc1)=N\NC(=O)c1cnccn1,-,?,23,-,63,-
CC(=O)c1cccc(NC(=O)CN(C)Cc2ccc(OC(F)F)cc2)c1,-,-,-,-,-,?
CC(C)CNC(=O)CSc1ccc(Cl)cc1,-,-,14.1,-,-,-
Cc1cc(C)c(S(=O)(=O)N2CCN(C(=O)c3ccc(-n4nc(C)c(Cl)c4C)cc3)CC2)c(C)c1,?,.,.,.,.,-
CCCN1CCN(CCCNC(=O)c2cc3c(s2)-c2ccccc2OC3)CC1,10µM,?,-,.,-,-
C/C=C/C(=O)Nc1nnc(-c2ccccc2C)s1,-,.,-,.,-,-
O=S(=O)(N/N=C/c1cccc(OC2CSC2)c1)c1ccccc1,-,-,-,-,-,-
Cc1ccc2nc(-c3ccc(NC(=O)CCS(=O)(=O)c4ccccc4)cc3)sc2c1,?,?,47.0,1.84µM,64.9,?
c1ccc2[nH]c(SCc3cscn3)nc2c1,-,?,35,?,65,-
CCCC/C(C)=N\NC(=O)CNS(=O)(=O)c1ccc([N+](=O)[O-])cc1,-,-,-,-,-,-
CCOc1ccc2nc(NC(=O)c3c([N+](=O)[O-])cnn3CC)sc2c1,-,-,-,-,-,-
CC(C)CCn1c(N)c(S(=O)(=O)c2cccs2)c2nc3ccccc3nc21,?,15µM,-,-,-,-
O=C(/C=C/c1ccco1)NC(=S)Nc1ccc(C(=O)O)cc1,-,-,22.7,-,51.7,-
Cc1nnc(SC(C)C(=O)N(C)C2CCCCC2)n1N (stereo unspecified),-,.,.,.,.,-
Cc1nn(C)cc1/C=N/NC(=O)c1ccco1,-,?,38,-,82,-
COc1cccc(Nc2nc(CC(C)=O)ns2)c1,-,-,19,-,60,-
SMILES,HCV inhibitor,Marburg entry inh,Cycloheximide cs,Lassa entry inh,Shiga toxin inh,FMDV inh
Cc1noc(C)c1COc1ccc(C(=O)NCCc2ccccn2)cc1,-,.,-,.,-,-
Cn1c(SCC(=O)NCc2ccccc2)nc2c([nH]c3ccccc32)c1=O,.,.,-,.,-,.
O=c1cc(-c2ccccc2)[nH]c2ccc(Cl)cc12,.,.,43.6,.,+,.
COc1ccc(CNC(=O)c2cc(COc3c(F)cccc3F)on2)cc1OC,?,.,-,.,-,-
O=S1(=O)N=C(N/N=C/c2ccccn2)c2ccccc21,-,-,-,?,-,-
Cc1ccc(N2CC3=C(C2=O)C(c2ccccc2)NC(=O)N3C)cc1 (stereo unspecified),-,?,-,-,-,-
COc1ccc(Nc2cc(C(=O)NCCCN(C)C3CCCCC3)c3ccccc3n2)cc1,.,10µM,.,?,.,-
CCOC(=O)/C(=N\Nc1ccccc1)N1CC1,-,-,19,-,-,-
CCCCOC(=O)Oc1ccc2c(=O)c(Oc3cc(C)cc(C)c3)coc2c1,-,?,-,-,-,-
Cc1ccc2c(c1)C(=O)CC(O)(C(F)F)O2 (stereo unspecified),-,.,-,.,-,?
Cc1ncc(CO)c(/C=N/NC(=S)Nc2ccc(F)cc2)c1O,-,14.1µM,-,?,-,-
Cc1nn(C)c(C)c1CN(C)C(=O)c1cc2n(n1)C(C(F)(F)F)CC(c1cccs1)N2 (stereo unspecified),?,-,-,-,-,-
Cc1ccc(SC[C@H](c2ccccc2)N2CCN(C)CCC2=O)cc1,-,.,44,.,97,-
CCOC(=O)c1c(C)[nH]c(CCC(=O)NC(C)c2ccccc2)c1C (stereo unspecified),.,.,.,-,.,-
O=[N+]([O-])c1ccc(Cl)c(S(=O)(=O)Nc2cccc(-c3ccc(N4CCOCC4)nn3)c2)c1,-,?,.,-,.,-
O=C(Cn1nnc(-c2ccccc2)n1)OC1CCOC1=O (stereo unspecified),-,-,-,-,-,-
COC(=O)c1ccc(-n2c(C)cc(C(=O)COC(=O)CNS(=O)(=O)c3ccc(C)cc3)c2C)cc1,-,-,-,-,-,-
